Reference: PubChem BioAssay (EPA / NIEHS)
“And” between values parts separate entries of the source, which are not always exact repeats. Equal entries are not always repeated. Results filed as inconclusive are left out. The source made the active and inactive calls. How the source made its calls, unless noted: active means hit-call score of the fitted dose curve at least 0.9, where 1 is the maximum; inactive means score below 0.9.

Experiments:
[1] = read-out: Monokine induced gamma interferon (MIG), CXCL9 (gene 4283); test: BSK_3C_MIG: BioMAP Diversity Plus: 3C Assay for Monokine induced gamma interferon (MIG) Biomarker Activity (AID 2283021); settings: primary human endothelial cells (HUVEC); actives raise or lower the signal;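 on AC50: MIG protein level measured by immunoassay in the treated endothelial cultures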
Procedure, shortened: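 After 24 h of treatment, human umbilical vein endothelial cultures (3C system) had their MIG biomarker level determined by ELISA, with DMSO serving as negative control.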

[2] = molecular target: human Vitamin D Receptor (VDR), VDR (gene 7421) (UniProt P11473); test: ATG_VDR_TRANS: Attagene TRANS-FACTORIAL HepG2 Assay for human Vitamin D Receptor (VDR) (AID 2283022; active means hit-call score of the fitted dose curve at least 0.9, where 1 is the maximum)
Procedure, shortened: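 RT-PCR/capillary electrophoresis read-out of reporter mRNA induction in transiently transfected HepG2; 24 h dosing; chimeric NR-Gal4 (TRANS format); gain-of-signal fit against DMSO baseline.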

[3] = read-out: Matrix Metallopeptidase 1 (MMP1), MMP1 (gene 4312); test: BSK_BE3C_MMP1: BioMAP Diversity Plus: BE3C Assay for Matrix Metallopeptidase 1 (MMP1) Biomarker Activity (AID 2283024); settings: primary human bronchial epithelial cells; actives raise or lower the signal
Procedure, shortened: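 Dose cells, wait 24 h, run MMP1 ELISA; cells are human bronchial epithelial primaries. Both increases and decreases relative to DMSO counted.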

[4] = read-out: Pselectin, SELP (gene 6403); test: BSK_4H_Pselectin: BioMAP Diversity Plus: 4H Assay for Pselectin Biomarker Activity (AID 2283026); settings: primary human endothelial cells (HUVEC); actives raise or lower the signal
Procedure, shortened: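 Human vascular endothelium from umbilical vein; P-selectin measured by ELISA at 24 h post-dose, with cytotoxicity checked by sulforhodamine B total-protein staining in parallel cultures (0.1% SRB after 10% TCA fixation, read at 560 nm).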

[5] = BSK_4H_SRB: Viability Assessment in the BioMAP Diversity Plus: 4H Assay (AID 2283027); settings: primary human endothelial cells (HUVEC);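 further: cells exposed to compound for 24 h before staining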;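 on AC50: curves fitted both ways versus DMSO so AC50 may be loss or gain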
Procedure, shortened: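 Absorbance at 560 nm of SRB-stained total protein served as the viability read-out in confluent primary human umbilical vein endothelium 24 h after chemical treatment. Curves were fitted bidirectionally against DMSO as negative control.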

[6] = BSK_BE3C_SRB: Viability Assessment in the BioMAP Diversity Plus: BE3C Assay (AID 2283028); settings: primary human bronchial epithelial cells;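 on AC50: fitted both ways so AC50 may mark signal gain or loss versus DMSO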
Procedure, shortened: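 Primary human bronchial epithelium; chemical dosing, 24 h; 10% TCA fix, 0.1% SRB stain, A560; bidirectional fit vs DMSO baseline.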

[7] = read-out: Thrombomodulin, THBD (gene 7056); test: BSK_3C_Thrombomodulin: BioMAP Diversity Plus: 3C Assay for Thrombomodulin Biomarker Activity (AID 2283029); settings: primary human endothelial cells (HUVEC); actives raise or lower the signal
Procedure, shortened: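 Thrombomodulin ELISA, human primary HUVEC, 24 h post-dose; data fitted in both directions relative to DMSO.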

[8] = read-out: Urokinase-type plasminogen activator receptor (uPAR), PLAUR (gene 5329); test: BSK_4H_uPAR: BioMAP Diversity Plus: 4H Assay for Urokinase-type plasminogen activator receptor (uPAR) Biomarker Activity (AID 2283030); settings: primary human endothelial cells (HUVEC); actives raise or lower the signal
Procedure, shortened: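 HUVEC, 24 h post-dose; uPAR by ELISA; bidirectional fit vs DMSO baseline.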

[9] = BSK_3C_Vis: BioMAP Diversity Plus: 3C Assay for Morphology Visualization (AID 2283025); settings: primary human endothelial cells (HUVEC);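 further: fitted both ways so gain or loss versus DMSO counts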;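 on AC50: light microscopy image of cell morphology used as background control; cells imaged 24 h after dosing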
Procedure, shortened: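 Endothelial cells from human umbilical vein were treated with test chemicals for 24 h and inspected by light microscopy for changes in cell conformation.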

[10] = BSK_3C_SRB: Viability Assessment in the BioMAP Diversity Plus: 3C Assay (AID 2283023); settings: primary human endothelial cells (HUVEC);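 further: cells read 24 h after compound dosing; fitted both ways against DMSO so a hit may be signal rise or drop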
Procedure, shortened: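 HUVEC, 24 h post-dose; 10% TCA fix, 0.1% SRB stain, A560 nm. Bidirectional curve fit vs DMSO negative control.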

Measured: AC50

human Vitamin D Receptor (VDR), VDR (gene 7421), sequence (P11473 whole entry, looked up, the tested form may be a part): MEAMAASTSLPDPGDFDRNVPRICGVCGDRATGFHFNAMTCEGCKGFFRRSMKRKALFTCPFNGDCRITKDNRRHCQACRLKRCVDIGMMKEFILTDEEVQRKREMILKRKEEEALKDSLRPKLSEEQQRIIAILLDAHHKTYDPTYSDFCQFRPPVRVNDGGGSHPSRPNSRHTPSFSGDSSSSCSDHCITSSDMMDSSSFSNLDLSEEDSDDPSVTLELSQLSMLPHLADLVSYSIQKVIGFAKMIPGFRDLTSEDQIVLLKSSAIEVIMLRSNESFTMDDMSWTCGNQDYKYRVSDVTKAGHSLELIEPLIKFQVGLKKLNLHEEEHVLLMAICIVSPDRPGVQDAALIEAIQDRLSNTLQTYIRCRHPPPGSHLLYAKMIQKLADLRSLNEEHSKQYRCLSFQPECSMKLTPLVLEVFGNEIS

C=CC(C)(O)CCC=C(C)C (configuration not stated)
inactive: [1] | [2] | [3] | [4] | [5] | [6] | [7] | [8]

CN(C)C(=O)Nc1ccc(Oc2ccc(Cl)cc2)cc1
inactive: [1] | [2] | [3] | [9] | [4] | [5] | [6] | [7] | [8]

CS(=O)(=O)OCCCCOS(C)(=O)=O
inactive: [1] | [3] | [9] | [4] | [5] | [6] | [7] | [8]

O=C1OC[C@H](Cc2cccc(O)c2)[C@H]1Cc1cccc(O)c1
inactive: [1] | [2] | [3] | [9] | [4] | [5] | [6] | [7] | [8]

Clc1cc(Cl)c(-c2c(Cl)c(Cl)cc(Cl)c2Cl)cc1Cl
active: [9] 19.9 µM | [4] 10 µM | [5] 18.8 µM | [8] 17.4 µM
inactive: [1] | [3] | [6] | [7]

CCCCN(CCCC)C(=O)N(CCCC)CCCC
inactive: [2] | [7]
active: [1] 12.5 µM | [10] 7.99 µM | [3] 20 µM | [9] 2.98 µM | [4] 12.2 µM | [5] 8.59 µM | [6] 7.45 µM | [8] 7.82 µM

O=C1c2ccccc2C(=O)c2c(O)ccc(O)c21
inactive: [1] | [3] | [4] | [5] | [6] | [7]
active: [9] 13.6 µM | [8] 6.4 µM

O=C(Nc1ccc2c(O)c(N=Nc3ccc(N=Nc4ccc(S(=O)(=O)O)cc4)cc3)c(S(=O)(=O)O)cc2c1)c1ccccc1
inactive: [1] | [2] | [4] | [5] | [6] | [7] | [8]
active: [3] 16 µM and 10.4 µM

C1=CC2C3C=CC(C3)C2C1 (configuration not stated)
inactive: [1] | [2] | [3] | [9] | [4] | [5] | [6] | [7] | [8]

CN(c1nccc(=O)[nH]1)C1CCN(c2nc3ccccc3n2Cc2ccc(F)cc2)CC1
active: [3] 0.00777 µM | [4] 0.00777 µM
inactive: [1] | [2] | [9] | [5] | [6] | [7] | [8]

CC(=O)Nc1ccc(C(=O)CCl)cc1
inactive: [2] | [6] | [7]
active: [1] 10.9 µM | [3] 13.2 µM | [9] 4.8 µM | [4] 4.79 µM | [5] 6.69 µM | [8] 9.47 µM

CCCCOC(=O)CCCCCCCC(=O)OCCCC
inactive: [1] | [2] | [3] | [9] | [4] | [5] | [6] | [7] | [8]

C=C(C)C(=O)OCCOCCOCCOC(=O)C(=C)C
inactive: [1] | [3] | [9] | [4] | [5] | [6] | [7] | [8]

CC(=O)C1(C)CC2=C(CCCC2(C)C)CC1C (configuration not stated)
active: [1] 20 µM | [3] 27.5 µM | [9] 8.8 µM | [4] 5.95 µM | [5] 6.99 µM | [6] 27.1 µM | [8] 5.19 µM
inactive: [7]

C=C(C)[C@H]1CC=C(C)C(=O)C1
inactive: [1] | [2] | [3] | [9] | [4] | [5] | [6] | [7] | [8]

O=C1OC2(c3ccccc31)c1ccc(O)c(Br)c1Oc1c2ccc(O)c1Br
active: [9] 37.5 µM | [4] 20 µM | [7] 20 µM | [8] 20 µM
inactive: [1] | [2] | [3] | [5] | [6]

CSCCC=O
inactive: [1] | [2] | [3] | [9] | [4] | [5] | [6] | [7] | [8]

CN(C)C(=S)SC(=S)N(C)C
inactive: [1] | [2] | [3] | [4] | [6] | [7] | [8]
active: [9] 39.2 µM | [5] 19.9 µM

CCC(C)c1cc([N+](=O)[O-])cc([N+](=O)[O-])c1OC(=O)OC(C)C (configuration not stated)
active: [1] 33.2 µM | [3] 35.1 µM | [9] 12 µM | [4] 9.75 µM | [5] 13.9 µM | [6] 29.4 µM | [7] 20 µM | [8] 13 µM
inactive: [2]

Cc1cc(CCC(=O)OCCOCCOCCOC(=O)CCc2cc(C)c(O)c(C(C)(C)C)c2)cc(C(C)(C)C)c1O
inactive: [1] | [3] | [9] | [4] | [5] | [6] | [7] | [8]

CC=Cc1ccc(OCC)c(O)c1
inactive: [1] | [2] | [3] | [9] | [4] | [5] | [6] | [7] | [8]
